Screens from PubChem BioAssay.
PAFAH1B3 inh – inhibitors of human PAFAH1B3 | Q15102 | AID 492972 | recombinant PAFAH1B3, FP-rhodamine probe, fluorescence polarization | 340,000 tested, 0.28% active | inhibition, % at 3.39 µM;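 active = inhibition above the screen-wide average of all tested compounds plus 3 SD, cut at about 25% in these data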;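 also: 0% = enzyme with DMSO only and 100% = wells lacking PAFAH1B3 protein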
Fh CTSL1 inh – blocks F. hepatica cathepsin L1 in PFM18AAP counter-screen; AID 1906; recombinant F. hepatica cathepsin L1, Z-Leu-Arg-MCA fluorescence; inhibition, % at 5.96 µM; 300,000 tested, 0.49% active;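 active = inhibition above the mean of all tested compounds plus 3 SD, set per screening campaign, cut at about 17% in these data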;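 also: 0% = plate median of test compound wells and 100% = 1 µM Z-Phe-Ala-diazomethylketone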
pPAFAH FP inh – inhibitors of human plasma PAF acetylhydrolase (pPAFAH); Q13093; recombinant pPAFAH, FP-rhodamine probe fluorescence polarization; inhibition, % at 3.39 µM; 330,000 tested, 1.5% active; AID 463082;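 active = inhibition above the mean inhibition across the screen plus 3 SD, cut at about 25% in these data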;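 also: inhibitors block binding of the rhodamine activity-based probe so polarization drops; 0% = enzyme with DMSO and 100% = wells lacking pPAFAH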
PP5 inh – inhibitors of human protein phosphatase 5 (PP5) | purified PP5c, OMFP substrate fluorescence | inhibition, % at 6.7 µM | 320,000 tested, 0.18% active;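 active = inhibition above the campaign's mean inhibition across all tested compounds plus 3 SD, cut at about 9.5% in these data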;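 also: 0% = DMSO only and 100% = 100 µM cantharidin control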
Target sequence (P53041 whole entry, looked up): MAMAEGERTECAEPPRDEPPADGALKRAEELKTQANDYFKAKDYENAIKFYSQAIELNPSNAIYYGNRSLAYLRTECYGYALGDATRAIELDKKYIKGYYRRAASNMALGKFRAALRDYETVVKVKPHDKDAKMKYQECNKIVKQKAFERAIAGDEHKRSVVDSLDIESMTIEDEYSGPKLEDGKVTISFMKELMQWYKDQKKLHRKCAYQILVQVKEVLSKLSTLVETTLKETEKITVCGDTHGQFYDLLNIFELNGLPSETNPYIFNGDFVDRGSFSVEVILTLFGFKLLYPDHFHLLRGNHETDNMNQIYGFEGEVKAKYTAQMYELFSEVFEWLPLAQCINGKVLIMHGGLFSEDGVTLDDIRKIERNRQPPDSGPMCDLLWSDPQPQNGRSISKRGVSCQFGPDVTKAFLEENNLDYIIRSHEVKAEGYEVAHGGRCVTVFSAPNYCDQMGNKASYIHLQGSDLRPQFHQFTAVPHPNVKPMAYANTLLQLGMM
PAFAH1B2 FP inh – inhibitors of human PAFAH1B2; 340,000 tested, 1.2% active; P68402; recombinant PAFAH1B2, FP-rhodamine activity probe, fluorescence polarization; inhibition, % at 3.39 µM;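 active = inhibition above the mean of all tested compounds plus 3 SD, cut at about 24% in these data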;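 also: 0% = enzyme with DMSO and 100% = wells lacking PAFAH1B2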
PAFAH2 inh – PAFAH2 (human) inhibition. Q99487. recombinant PAFAH2, FP-rhodamine activity probe, fluorescence polarization. inhibition, % at 3.39 µM. 340,000 tested, 0.99% active. AID 492956;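 active = inhibition above the mean over all tested compounds plus 3 SD, cut at about 30% in these data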;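 also: inhibitors block probe labeling of enzyme so polarization drops; 0% = enzyme with DMSO and 100% = wells lacking PAFAH2 protein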
* = called active by the depositor; x = no result shown; ! = repeats disagree. Hits are enriched below; roughly 3% of the tested compounds scored in any of these assays.

SMILES	PAFAH1B3 inh	Fh CTSL1 inh	pPAFAH FP inh	PP5 inh	PAFAH1B2 FP inh	PAFAH2 inh
O=P(O)(Oc1ccccc1)OC(c1ccccc1)C(F)(F)F (centres undefined)	0	-2	-11	3	52*	67*
Cc1cc(=O)oc2c(C)c(OCC(=O)N3CCC(C(=O)O)(c4ccccc4)CC3)ccc12	8	1	0	0	-1	-1
CN1/C(=C\C=C\C2=[N+](C)c3ccc4ccccc4c3C2(C)C)C(C)(C)c2ccccc21	x	4	-154	12*	x	x
CCN(CCCl)c1cc(CN(C)C)cc(NC(=O)c2ccc(C(=O)Nc3cc(CN(C)C)cc(N(CC)CCCl)c3)cc2)c1	0	x	x	x	2	2
CC[C@@H](CO)NC(=O)[C@@H]1C=C2c3cccc4c3c(cn4C)C[C@H]2N(C)C1	16	17*!	16	4	6	5
COc1cccc(C2CC3C(=O)C=CC2N3Cc2ccccc2)c1 (centres undefined)	4	0	-3	0	2	3
c1cncc(C2CCCCN2)c1 (centres undefined)	4	-1	-1	5	0	0
COc1cc(/C=C2\C(=O)NC(=O)N(c3ccccc3)C2=O)cc(OC)c1O	10	0	3	4	5	-1
Cn1cc(C(=O)OCC(=O)Nc2ccccc2)c2ccccc21	0	x	29*	1	2	85*
Cc1ccc2c(C)c3ccc4ccccc4c3c[n+]2c1	12	x	x	x	8	4
Cc1cccc(N2C(=O)NC(=O)/C(=C\C=C\c3ccco3)C2=O)c1	-2	0	16	1	12	18
CCCNC(=O)N1[C@H]2CC[C@@H]1C(C(=O)OC)=C(c1c(C)noc1C)C2	3	x	2	-1	4	-2
O=[N+]([O-])c1ccc(OP(=O)(O)Oc2ccc([N+](=O)[O-])cc2)cc1	8	x	x	x	0	7
CCN(CC)c1ccc(C=C2C(=O)NC(=S)NC2=O)cc1	-1	-3	15	1	11	18
CC(=O)C1C2c3ccccc3OC1(C)N=c1s/c(=C/c3cn(C)nc3C)c(=O)n12 (centres undefined)	3	34*	1	-2	2	-2
CC(C)CN(CC(C)C)c1ccc(C=C2C(=O)NC(=S)NC2=O)cc1[N+](=O)[O-]	0	0	11	2	34*	38*
Cc1ccc(CN2C(=O)CN=C(c3ccccc3)c3ccccc32)cc1	1	-2	0	3	28*	10
COC(=O)C1=C(c2ccc(C(C)=O)cc2)C[C@@H]2CC[C@H]1N2C(=O)NCCOc1ccccc1Cl	1	x	0	1	-2	-3
COc1cccc(CNCCc2cccc(F)c2)c1OC	-4	-1	-1	0	1	-1
Cc1ccc(-n2c(C)cc(/C=C3/C(=O)NC(=O)N(Cc4ccco4)C3=O)c2C)cc1	1	0	11	0	-3	6
CCC(C)N1C(=O)/C(=C\c2ccc(N3CCCCCC3)cc2)C(=O)NC1=S (centres undefined)	-28	-2	4	1	-9	0
Nc1c(C(=O)NCC2CCCO2)c2nc3ccccc3nc2n1Cc1ccco1 (centres undefined)	-4	3	25*	2	5	-4
O=C(c1cc2c(s1)CCCCCC2)N1CCC2(CC1)OCCO2	4	2	33*	-2	3	25
Cc1cccc(N2C(=O)NC(=O)/C(=C/c3ccc([N+](=O)[O-])o3)C2=O)c1	x	4	26*	-1	x	x
COc1ccc(CC2C(=O)NC(C)C(=O)N(C)C3C(=O)N(C)C(Cc4ccc(O)c(c4)Oc4ccc(cc4)C3O)C(=O)NC(C)C(=O)NC(C)C(=O)N2C)cc1 (centres undefined)	9	x	x	x	0	-4
SMILES	PAFAH1B3 inh	Fh CTSL1 inh	pPAFAH FP inh	PP5 inh	PAFAH1B2 FP inh	PAFAH2 inh
[Cl][Pt+2][Cl].[NH-]C1CCCCC1[NH-] (centres undefined)	8	40*	-1	0	1	-1
O=C(NC(C(Cl)Cl)N1CCOCC1)c1ccccc1 (centres undefined)	3	68*	2	3	-3	-1
CC1=NN=C(c2ccc(N)cc2)c2cc3c(cc2C1)OCO3	1	39*	11	1	2	-3
CN1CCN(c2ccc([N+](=O)[O-])c3no[n+]([O-])c23)CC1	-14	18*	1	1	-12	-20
Cc1ccc(Cn2nc(C)c(C=O)c2Cl)cc1	4	-2	5	-2	-1	-4
Cc1oc(-c2ccccc2)nc1CN1C(=O)CN=C(c2ccccc2)c2ccccc21	-5	1	1	2	15	2
COC(=O)C1=C(c2ccc(F)cc2F)C[C@@H]2CC[C@H]1N2C(=O)NCc1ccc(C(F)(F)F)cc1	-3	x	1	8	1	-2
O=C1C(=O)c2ccccc2-c2ccccc21	71*	110*	7	4	43*	58*
CN1CC=C(/C=C/c2ccc(-c3ccccc3)cc2)CC1	x	-1	2	3	x	x
BrCC(Br)C1CCC(Br)C(Br)C1 (centres undefined)	8	x	1	2	51*	7
Cc1cc(N2CCNCC2)nc2ccccc12	-3	-1	-4	-1	1	-3
CC12CCC3C(CCC4CC(=O)C(C(O)C(F)(F)F)CC43C)C1CCC2O (centres undefined)	5	x	x	x	2	2
O=C1NC(=O)C(=Cc2ccc(Sc3ccccc3)o2)C(=O)N1	-1	1	12	1	29*	33*
Cc1ccc(N2C(=O)/C(=C/c3ccc(CN(CCC#N)S(C)(=O)=O)o3)C(=O)NC2=S)cc1C	x	7	32*	1	x	x
O=[N+]([O-])c1cccc(NP(=O)(N2CC2)N2CC2)c1	-5	x	x	x	-5	8
CC(CC(C)(C)N1CC1)=NNC(=O)Nc1cccc2ccccc12	3	x	x	x	2	3
Cc1cc(C)cc(N2C(=O)NC(=O)/C(=C/c3cccn3-c3ccc(Cl)cc3)C2=O)c1	4	-3	10	0	48*	42*
O=C(O)CC1OCC=C2CN3CCC45c6ccccc6NC4C1C2CC35 (centres undefined)	0	18*	-8	0	-1	2
O=C(COc1ccccc1)N1CCN(CCN2C(=O)c3cccc4cccc(c34)C2=O)CC1	-7	-1	2	1	-1	1
N#CC(C#N)=NNc1ccc(S(N)(=O)=O)cc1	32*	2	30*	-1	2	9
Cc1cccc(N2C(=O)NC(=O)/C(=C\c3cccn3-c3ccc(Cl)cc3)C2=O)c1	8	-1	12	0	74*	54*
